{"source": "PubChem BioAssay", "note": "The source made the active and inactive calls. No rule for the calls is given here.", "data": [{"test_system": "Aerobactin synthetase IucA (Klebsiella pneumoniae, hypervirulent)", "assay": "biochemical IucA inhibition screen of LOPAC library by absorbance (AID 1346212);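 also: 100% = no compound wells and 0% = no enzyme wells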", "conditions": "IucA enzyme assay, absorbance (OD) readout; stronger effect = lower value;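 tested at 8 µM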", "values": [{"smiles": "CO[C@@]1(NC(=O)CSCC#N)C(=O)N2C(C(=O)O)=C(CSc3nnnn3C)CS[C@@H]21", "remaining activity": "118% (inactive)"}, {"smiles": "C[C@]12CCC(=O)C=C1CC[C@@H]1[C@@H]2[C@@H](O)C[C@@]2(C)[C@H]1CC[C@]2(O)C(=O)CO", "remaining activity": "104% (inactive)"}, {"smiles": "O=C[C@H](Cl)[C@@H](O)[C@H](O)[C@H](O)CO", "remaining activity": "101% (inactive)"}, {"smiles": "CCCCCCCCCC[Si](C)(C)CCC(=O)NC(Cc1ccc(C)cc1)c1ccccc1", "note": "(stereo not given)", "remaining activity": "116% (inactive)"}, {"smiles": "N#C/C(=C\\c1ccc(O)c(O)c1)C(=O)N1CCc2ccccc21", "remaining activity": "107% (inactive)"}, {"smiles": "CCCn1c(=O)c2[nH]c(-c3ccc(S(=O)(=O)O)cc3)nc2n(CCC)c1=O", "remaining activity": "111% (inactive)"}, {"smiles": "CCCCN1CCC(n2c(=O)[nH]c3ccccc32)CC1", "remaining activity": "110% (inactive)"}, {"smiles": "NC(=O)c1ccc2[nH]ccc2c1", "remaining activity": "89.8% (inactive)"}, {"smiles": "O=c1[nH]c2ccccc2n1CCCN1CCN(C(c2ccccc2)c2ccccc2)CC1", "remaining activity": "116% (inactive)"}, {"smiles": "COc1ccc(CCNC[C@@H](O)c2ccc(O)cc2)cc1OC", "remaining activity": "91.4% (inactive)"}, {"smiles": "CC(N)=O", "remaining activity": "124% (inactive)"}, {"smiles": "Nc1nc2c(ncn2COC(CO)CO)c(=O)[nH]1", "remaining activity": "111% (inactive)"}, {"smiles": "CC(=O)/C(C)=N/O", "remaining activity": "106% (inactive)"}, {"smiles": "N[C@H]1CONC1=O", "remaining activity": "113% (inactive)"}, {"smiles": "O=C(O)/C=C/C(O)c1ccc(Cl)cc1", "note": "(stereo not given)", "remaining activity": "120% (inactive)"}, {"smiles": "CC1=C(CC(=O)O)c2cc(F)ccc2/C1=C\\c1ccc(S(C)(=O)=O)cc1", "remaining activity": "93.6% (inactive)"}, {"smiles": "N#Cc1cc2nc(O)c(O)nc2cc1[N+](=O)[O-]", "remaining activity": "86.8% (inactive)"}, {"smiles": "CC(N)=NCCCC[C@@H](N)C(=O)O", "remaining activity": "124% (inactive)"}, {"smiles": "Cc1nc(N=Nc2cc(S(=O)(=O)O)c3cc([N+](=O)[O-])cc(S(=O)(=O)O)c3c2)c(COP(=O)(O)O)c(C=O)c1O", "remaining activity": "118% (inactive)"}, {"smiles": "CC(C)(C)c1ccc(S(=O)(=O)/C=C/C#N)cc1", "remaining activity": "119% (inactive)"}, {"smiles": "CC[N+](C)(C)Cc1ccccc1Br", "remaining activity": "108% (inactive)"}, {"smiles": "COc1cc(=O)n(C)c2c(OCC(O)C(C)(C)O)cccc12", "note": "(stereo not given)", "remaining activity": "108% (inactive)"}, {"smiles": "CCCCC/C=C\\C[C@@H](O)/C=C/c1cccc(C[C@@H](O)CCCCO)n1", "remaining activity": "92.2% (inactive)"}, {"smiles": "Fc1ccc(CN(C2=NCCN2)c2c(Cl)cccc2Cl)cc1", "remaining activity": "113% (inactive)"}, {"smiles": "CC(=O)O[C@]1(C(C)=O)CC[C@H]2[C@@H]3C=C(Cl)C4=CC(=O)[C@@H]5C[C@@H]5[C@]4(C)[C@H]3CC[C@@]21C", "remaining activity": "95.7% (inactive)"}, {"smiles": "C[C@]12C=CC(=O)C=C1CC[C@H]1[C@@H]3C[C@@H](O)[C@](O)(C(=O)CO)[C@@]3(C)C[C@H](O)[C@@]12F", "remaining activity": "110% (inactive)"}, {"smiles": "OC[C@H]1O[C@@H](n2cnc3c(Nc4ccccc4)ncnc32)[C@H](O)[C@@H]1O", "remaining activity": "89.3% (inactive)"}, {"smiles": "O=c1c(O)c(-c2cc(O)c(O)c(O)c2)oc2cc(O)cc(O)c12", "remaining activity": "115% (inactive)"}, {"smiles": "CCCC(=O)NCCc1c2n(c3ccc(OC)cc13)Cc1ccccc1-2", "remaining activity": "89.8% (inactive)"}, {"smiles": "CC1=C(C(=O)O)N2C(=O)[C@@H](NC(=O)[C@H](N)C3=CCC=CC3)[C@H]2SC1", "remaining activity": "113% (inactive)"}, {"smiles": "C[C@@H](NC(=O)/C(C#N)=C/c1ccc(O)c(O)c1)c1ccccc1", "remaining activity": "97.8% (inactive)"}, {"smiles": "CCCCCN(CCCCC)C(=O)C(CCC(=O)O)NC(=O)c1ccc(Cl)c(Cl)c1", "note": "(stereo not given)", "remaining activity": "110% (inactive)"}, {"smiles": "NCCCCNCCCN", "remaining activity": "107% (inactive)"}, {"smiles": "CC1(C)CCC=[N+]1[O-]", "remaining activity": "120% (inactive)"}, {"smiles": "N#CC(=C(/N)Sc1ccccc1N)/C(C#N)=C(\\N)Sc1ccccc1N", "remaining activity": "104% (inactive)"}, {"smiles": "CC(C)NC[C@@H](O)c1ccc(O)c(O)c1", "remaining activity": "119% (inactive)"}, {"smiles": "S=C(Nc1ccccc1)Nc1nccs1", "remaining activity": "125% (inactive)"}, {"smiles": "C[C@H](NC(=O)/C(C#N)=C/c1ccc(O)c(O)c1)c1ccccc1", "remaining activity": "95.7% (inactive)"}, {"smiles": "O=C1O/C(=C/Br)CCC1c1cccc2ccccc12", "note": "(stereo not given)", "remaining activity": "112% (inactive)"}, {"smiles": "CC(C)[C@H]1c2ccc(F)cc2CC[C@@]1(CCN(C)CCCc1nc2ccccc2[nH]1)OC(=O)C1CC1", "remaining activity": "118% (inactive)"}]}]}
